# Screens (PubChem BioAssay)
# SARS PLpro yeast: inhibitors of SARS-CoV papain-like protease in yeast | S. cerevisiae expressing SARS-CoV PLpro, growth rescue | Potency, µM (titrated, usually from 32.9 µM), actives largely listed as activators | 330,000 tested, 0.19% active | AID 485353; note: nearly all actives have a fitted effect of over 55% in size
# Shiga toxin inh: Shiga toxin inhibition | Vero cells, Shiga toxin protein synthesis inhibition reporter | inhibition, % at 38.7 µM | 290,000 tested, 9.2% active | AID 2315; in the data active = inhibition mostly above about 28%, no sharp cut-off; inactive = mostly below about 43%
# CHX counter: counter-screen hit for Shiga toxin inhibitors, cycloheximide; cell reporter, cycloheximide protein synthesis inhibition counterscreen; max response, %; 300,000 tested, 12% active; in the data active = max response mostly above about 13%, no sharp cut-off; inactive = mostly below about 14%; note: read at 38.3 µM for the half of the compounds with a filed dose
# Pf growth 48h: inhibits P. falciparum growth in the first generation, 48 h; P. falciparum luciferase growth in erythrocytes, 48 h; Potency, µM (highest dose often 28.7 µM), hits mostly inhibitors; 310,000 tested, 5.9% active; active = well fitted inhibition curve with a large enough effect; inconclusive = small, poorly fitted or top-dose-only effect, or another doubt; inactive = no such curve, though single readings can be large or run the other way
#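 Compounds are pin-transferred into medium, infected erythrocytes (2% hematocrit, 0.1% parasitemia final) are added, and plates sit one parasite generation at 37 C in 5% CO2. Detection reagent is then added and luminescence measured.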
# Pf growth 96h: inhibits malaria parasite growth, 96 h. Potency, µM (doses to about 28.7 µM), actives largely listed as inhibitors. P. falciparum luciferase reporter growth, 96 h. 320,000 tested, 6.9% active; active = well fitted inhibition curve with a large enough effect; inconclusive = small, poorly fitted or top-dose-only effect, or another doubt; inactive = no such curve, though single readings can be large or run the other way
#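 Parasite growth measured via integrated firefly luciferase reporter in P. falciparum. Infected erythrocytes at 2% hematocrit, 0.05% parasitemia final were treated 96 hours at 37 C under 5% CO2, and luminescence was read.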
# NS1 inh: influenza NS1 inhibition | Potency, µM (top dose mostly 46.1 µM) | 270,000 tested, 0.4% active; note: actives are rising curves; nearly all actives have a fitted effect of over 50% in size
#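 Recovery from NS1-induced slow growth read by OD600 in budding yeast switched to galactose assay medium (pH 6.0, -URA) at 1:100 dilution. Compound 23 nl per well; the matching strain lacking NS1 serves as control.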
# Numbers stand for hits; n = inactive; u = inconclusive; x = no result given. The list is not random: actives were taken first. Their share in the collection is about 21%. Unless noted, calls come from the whole dose curve.
SMILES,SARS PLpro yeast,Shiga toxin inh,CHX counter,Pf growth 48h,Pf growth 96h,NS1 inh
COc1ccc(NS(=O)(=O)c2ccc(C)c(C(=O)NCC(c3ccco3)N3CCCCC3)c2)cc1 (stereo unspecified),n,x,x,n,u,x
CC(C)COCC(O)CCC(=O)NNC(=S)Nc1ccccc1 (stereo unspecified),n,n,n,n,n,n
O=c1c2c(ncn2C2CCCC2)n(Cc2ccccc2)c(=O)n1CCOc1ccc(Br)cc1,n,n,n,13µM,13µM,n
CC(C)(C)C(=O)Cn1c(NCCCO)nc2ccccc21,n,n,n,n,11.7µM,n
S=c1[nH]nc(-c2ccc(Cl)cc2)n1Cc1ccccc1,u,n,n,n,n,n
Cc1cccc(NC(=O)C23CCC(C)(C(=O)O2)C3(C)C)c1 (stereo unspecified),n,n,n,n,n,n
CC1CCN(CC(=O)Nc2ccc(Cl)cc2[N+](=O)[O-])CC1,n,n,17.9,n,n,x
COC(=O)Cc1c(C)c2ccc(OCc3nn[nH]n3)c(C)c2oc1=O,n,n,n,n,x,n
Cc1ccc(Nc2nc3ccccc3n3cnnc23)cc1Cl,n,n,n,u,u,n
C(=C\c1ccccc1)/C=N/Nc1nc(N2CCOCC2)nc(N2CCOCC2)n1,n,n,n,n,u,n
CC(O)C(O)C(O)C(O)/C=N/NC(=O)c1ccccc1 (stereo unspecified),n,85.9,37.9,u,u,n
COc1ccc(C)c2sc(=NC(=O)c3cccc(N4C(=O)CCC4=O)c3)n(C)c12,n,n,20,n,n,n
CCN(c1cc(C)cc(C)c1)S(=O)(=O)c1nnc(NC(=O)C(C)C)s1,n,n,n,u,u,n
COc1ccc(N2CCN(C(c3cccs3)c3nnnn3C3CCCC3)CC2)cc1 (stereo unspecified),n,n,n,u,x,n
COc1cccc(OCCOc2ccc(/C=C3/SC(=S)NC3=O)cc2)c1,n,n,n,n,n,n
O=C(Nc1cc([N+](=O)[O-])ccc1N1CCOCC1)c1cccs1,n,n,n,n,n,n
COc1ccc(C(=O)NC2(C(F)(F)F)C(=O)Nc3c2c(=O)[nH]c(=O)n3CCc2ccc(OC)c(OC)c2)cc1 (stereo unspecified),n,n,n,n,n,n
CCCCOc1cccc(-c2cc(C(=O)NNC(=S)NCC)c3ccccc3n2)c1,n,n,27.6,x,11.7µM,n
CC[n+]1c(C)sc2c3ccsc3ccc21,n,n,n,14.7µM,n,x
O=C(CN1C(=O)NC2(CCCCC2)C1=O)N1CCN(S(=O)(=O)c2ccc(F)c(F)c2F)CC1,n,x,x,n,n,x
CC(C)(C)c1ccc(/C=C/C(=O)Nc2ccncc2)cc1,u,67,53,n,n,n
CC(C)OP(=O)(c1ccc(N(C)C)cc1)C(O)c1ccc(N(C)C)cc1 (stereo unspecified),n,n,n,n,n,n
CSc1ccc(-c2nnn(Cc3ccc(Br)cc3)n2)cc1,n,n,36,x,n,n
CCSc1ccc([C@@H]2[C@@H]3C(=O)N(CC)C(=O)[C@@H]3[C@]3(C(=O)OC)CCCCN23)cc1,n,x,x,n,n,x
C=CCSc1nc2sc3c(c2c(=O)n1-c1ccc(C)cc1)CCN(C)C3,n,n,n,3.7µM,1.5µM,n
SMILES,SARS PLpro yeast,Shiga toxin inh,CHX counter,Pf growth 48h,Pf growth 96h,NS1 inh
CCOc1cc(C2/C(=C(/O)c3ccc(OC(C)C)cc3)C(=O)C(=O)N2CCCOC)ccc1O (stereo unspecified),n,87,48,n,n,n
O=C(Nc1ccc(F)cc1)C1(S(=O)(=O)c2ccc(Cl)cc2)CC1,n,n,n,n,u,n
COc1cccc(OCc2cc(C(=O)N(C)Cc3nc(C)cs3)no2)c1,n,107.6,55.6,n,6.57µM,n
Cc1cccc(-c2noc(C(C)NC(=O)c3ccco3)n2)c1 (stereo unspecified),n,n,n,n,n,n
COc1ccc(C2c3c(-c4cc(Cl)c(C)cc4O)n[nH]c3C(=O)N2Cc2cccnc2)cc1OC (stereo unspecified),n,n,n,3.3µM,n,n
CC(=O)Nc1ccc(N(C(=O)c2ccco2)C(C(=O)NC2CCCC2)c2ccc(N3CCOCC3)cc2)cc1 (stereo unspecified),n,n,n,u,n,n
Clc1ccc(-n2nnc(-c3nccs3)n2)cc1Cl,n,73.7,28.5,n,n,n
N#CCC(=O)Nc1ccc(C(=O)NCCc2c[nH]c3ccccc23)cc1,n,n,n,13.1µM,7.38µM,n
Cn1c(SCc2ccc3c(c2)OCO3)nnc1-c1ccccc1,n,21.9,15.5,n,n,n
Nc1ccccc1SCc1csc(-c2ccc(Cl)cc2)n1,n,112.9,44.1,n,n,n
